Lassa entry inh – Lassa virus entry inhibition. Lassa virus pseudotype entry inhibition, cell reporter. Potency, µM (top dose mostly 37.9 µM), hits mostly inhibitors. 300,000 compounds, 1.2% hits. AID 540256; calls by dose curve; tested in HEK293 cells; note: nearly all actives have a fitted effect of over 50% in size
HCV inhibitor – blocks hepatitis C virus. Huh7.5.1 HCVcc-Cre infection, luciferase reporter, 44 h. Potency, µM (series often up to 41.8 µM), hits mostly inhibitors. AID 651820. 340,000 compounds, 3.4% hits; active = well fitted inhibition curve with a large enough effect; inconclusive = small, poorly fitted or top-dose-only effect, or another doubt; inactive = no such curve, though single readings can be large or run the other way
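HCVcc-Cre virus at an moi near 0.5 was added right after compound to cells cultured 4 h from seeding (1,000 cells/well). Luciferase activity was determined 44 h later, 15 min after substrate addition at RT.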
MARV entry inh – Marburg virus entry inhibition | 300,000 compounds, 1.8% hits | Potency, µM (highest dose often 37.8 µM), actives largely listed as inhibitors | AID 540276 | Marburg virus pseudotyped entry inhibition, cell reporter; calls by dose curve; tested in HEK293 cells
HCMV antiviral – blocks human cytomegalovirus replication; 410,000 compounds, 4.5% hits; activity change, negative = inhibition, % at 57.5 µM; HFF cells, HCMV-luciferase reporter, 72 h; hits give low values; AID 1259415; in the data active = activity change below about -60%; inconclusive = no clear call, values can overlap the other calls; inactive = above about -39%
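Cell-based, HFFs, 1000 cells/well, 16 h 37C; cpds in DMSO + HCMV-luc, MOI 1 PFU/cell; 72 h 37C; OneGlo luminescence after 5 min RT; norm. to buffer vs Salinomycin 10uM.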
VACV mCherry inh – inhibitors of vaccinia virus infection (mCherry reporter signal); Potency, µM (doses to about 36.5 µM), usual class: inhibitors; 310,000 compounds, 0.63% hits; Vaccinia virus mCherry reporter infection, fluorescence; AID 720579; calls by dose curve; tested in A549 cells; note: nearly all actives have a fitted effect of over 35% in size
Vaccinia Venus – inhibitors of vaccinia virus (Venus reporter). AID 720580. Potency, µM (series often up to 36.5 µM), usual class: inhibitors. 330,000 compounds, 0.46% hits. Vaccinia virus Venus reporter expression, fluorescence; calls by dose curve; tested in A549 cells; note: nearly all actives have a fitted effect of over 30% in size
Numbers stand for hits; – = inactive; ? = inconclusive; · = no result shown; ! = not confirmed by another sample; [ ] = dose if it differs, or a comment. Compounds with a hit are over-represented: about 7.8% of the library has one in this group of screens.

SMILES	Lassa entry inh	HCV inhibitor	MARV entry inh	HCMV antiviral	VACV mCherry inh	Vaccinia Venus
CCOC(=O)/C=c1\s/c(=C\c2ccccc2C)c(=O)n1CC(=O)NCc1ccc2c(c1)OCO2	–	–	–	–	–	–
CCCCCOc1ccc(NS(C)(=O)=O)cc1	–	–	–	–	–	–
Cc1ccccc1-c1nc(CS(=O)(=O)CC(=O)N(C)C2CCCCC2)c(C)o1	·	11µM!	–	–	?	?
Cc1ccc(-c2nnc3ccccc3c2C(=O)Nc2ccc(F)cc2)cc1	?	·	·	–	–	–
Oc1cc(-c2nc3ccccc3s2)cc2c1OCCN(Cc1cccn1-c1ncccn1)C2	·	·	·	·	–	–
O=C(CCn1c(=O)c2sccc2n(Cc2ccccc2F)c1=O)NCc1ccc2c(c1)OCO2	–	·	–	–	–	–
CCc1ccc(Nc2cc(C)nc3nc(Cc4ccc(Cl)cc4)nn23)cc1	?	·	?	-92	?	?
O=C(NCc1ccccc1)c1ccc(Cl)c(S(=O)(=O)N2CCCC2)c1	·	–	·	–	·	·
CCOc1cc(/C=C/c2cccc[n+]2C)ccc1OCC(=O)Nc1ccc(C)cc1	–	–	–	-95.3	–	–
Cc1ccc2c(c1)nnn2C1CCN(S(C)(=O)=O)CC1	–	–	–	–	–	–
COc1ccc2[nH]c(C)c(CCNC(=S)Nc3cc(C)ccc3C)c2c1	–	?	–	-61	–	–
CCc1cccc(C)c1NC(=O)Cn1nnc(-c2nc(-c3ccccc3F)no2)c1N	–	·	·	–	–[7.34 µM]	–[7.34 µM]
CCCCCCCCSC1=CC(=O)C(OC)=C(OC)C1=O	·	·	·	-87	–	–
CCC(CC)c1nn2c(=O)cc(COc3ccc(NC(=O)c4ccc(C)cc4)cc3)nc2s1	–	·	?	–	–	–
COc1cc(/C=C/c2cccc[n+]2C)ccc1OCC(=O)Nc1ccccc1C	–	–	–	?	–	–
CCCN(Cc1cc2cc(C)ccc2[nH]c1=O)C(=O)c1cccc(Cl)c1	?	·	–	–	–	–
CC1CCN(c2csc3ccc(F)cc3c2=O)CC1	–	·	·	–	–	–
COC(=O)[C@H]1C[C@H](C(=O)O)[C@@H](C)C1(C)C	·	–	·	-95	–	–
CCCCCn1c(CN2CCN(c3cccc(Cl)c3)CC2)nc2c1c(=O)n(C)c(=O)n2C	–	?	?	–	–	–
CCc1cc2c(cc3c(=O)n(CC(=O)NCCc4ccc(OC)cc4OC)nc(CC)n32)s1	·	·	–	–	–	–
CCC(C(=O)NCCc1cc(OC)ccc1OC)n1nc(C)c2sc3ccccc3c2c1=O (configuration not stated)	–	·	–	–	–	?
COC(=O)C12CC3=CCC4C(=O)N(c5ccccc5)C(=O)C4C3Cc3ccccc3[C@H]1CNC2=O (some centres not stated)	·	·	–	·	·	·
O=S(=O)(c1cccc(-c2nnc(SCc3nc4ccccc4s3)o2)c1)N1CCOCC1	–	?	–	–	12.6µM	?
O=C1C[C@@H](c2ccccc2)[C@H](c2ccc(Br)cc2)O1	·	·	–	·	·	·
O=S(=O)(Nc1nccs1)c1cnc(Cl)c(Br)c1	–	–	–	-101	–	–
SMILES	Lassa entry inh	HCV inhibitor	MARV entry inh	HCMV antiviral	VACV mCherry inh	Vaccinia Venus
COc1ccc(C2c3ccc4ccccc4c3Oc3ncn(CCO)c(=N)c32)cc1 (configuration not stated)	8.9µM	?	?	·	–	–
CN(C(=O)CCCN1C(=O)c2cccc3cccc(c23)C1=O)c1ccccc1	–	?	–	-61.6	–	–
COc1ccc(/C=C/CN2CCC(CO)(Cc3ccccc3Cl)CC2)cc1	–	?	?	-70	–	–
COC(=O)C1=C(c2ccc(Cl)c(C(F)(F)F)c2)C[C@@H]2CC[C@H]1N2C(=O)N1CCC(O)(c2ccc(Cl)cc2)CC1	·	10µM	·	–	–	?
COc1ccc(/C=C/C(=O)c2ccccc2)cc1Cn1nnc2ccccc21	–	3.55µM	?	–	–	–
CC(=O)c1ccc(N2CCN(C(=O)c3ccc(Cn4c(=O)[nH]c5ccccc5c4=O)cc3)CC2)cc1	–	·	·	–	–	–
CN(c1cccc(NC(=O)CN(c2cccc(Cl)c2)S(=O)(=O)c2ccc(Cl)cc2)c1)S(C)(=O)=O	–	22.4µM	?	–	–	?
CC(=O)N1CCN(CCS(=O)(=O)c2ccc(Br)cc2)CC1	–	–	–	–	18µM	?
Cc1cc(C)n(Cc2ccc(C(=O)N/N=C/c3ccc(-c4ccc([N+](=O)[O-])cc4)o3)o2)n1	–	?	?	-64	–	–
O=[N+]([O-])c1ccc(N2CCN(C(=S)NCc3ccc(Cl)cc3)CC2)cc1	·	11.2µM	·	-90.2	–	?
NC(=O)C(CCCCN1CCCCC1)(c1ccccc1)c1ccccc1	–	–	–	–	–	–
COC(=O)c1ccc(NC(=O)COc2ccccc2C(=O)Nc2ccccc2)cc1	·	·	·	·	–	–
CCOC(=O)N1CCN(Cc2nc3cc(NC(=O)CC(C)C)ccc3n2C(C)C)CC1	–	·	?	-95	?	–
Nc1c(S(=O)(=O)O)cc(NC(=O)c2ccccc2)c2c1C(=O)c1ccccc1C2=O	·	–	·	·	·	·
CN(CC(=O)Nc1c(Cl)cccc1Cl)C(=O)c1cc(-c2cccs2)nn1-c1ccccc1	?	?	–	–	–	–
COc1ccc2c(c1)-c1nc(/N=C/c3c(O)ccc4ccccc34)sc1CC2	–	12.6µM	?	–	?	–
C=CS(=O)(=O)N(Cc1ccc(Cl)c(Cl)c1)C[C@@H](O)CO	?	14.1µM	·	·	0.282µM	0.0501µM
COc1cc(OC)cc(C(=O)Nc2ccc3nc(N4CCC(C)CC4)cc(C)c3c2)c1	–	·	?	–	–	–
COC(=O)c1ccccc1NC(=O)CN1CCN(C23CC4CC(CC(C4)C2)C3)CC1	?	–	5.8µM	–	–	–
CCOc1ccc(NC(=O)CCc2c(C)nc3nc(-c4cc(OC)cc(OC)c4)nn3c2C)cc1	–	·	–	–	–	–
O=C(c1cc(COc2ccc(F)cc2F)on1)N1CCCC(c2ccccc2)C1 (configuration not stated)	7.08µM	?	?	-62.5	–	–
S=C(Nc1ccccc1)N1CCOCCOCCN(C(=S)Nc2ccccc2)CCOCCOCC1	–	–	5.6µM	–	–	–
CC[C@]12c3[nH]c4cc(CCC(=O)N(C)C)ccc4c3CCN1C(=O)[C@@H](CC(=O)NCc1cccc(C(F)(F)F)c1)C[C@@H]2C(=O)N1CCN(C(=O)c2ccco2)CC1	·	–[8.37 µM]	–	–	–	–
CCC(=NCC1CCCO1)c1c(O)n(-c2ccccc2)c(=O)[nH]c1=O (configuration not stated)	?	–	–	–	–	–
COc1ccc(C(CNC(=O)c2ccc(NS(=O)(=O)c3ccc(F)c(C)c3)cc2)N2CCCC2)cc1 (configuration not stated)	–	?	?	–	–	–
COc1ccc(C(CNc2ccc(S(=O)(=O)N3CCCC3)cc2[N+](=O)[O-])N2CCCC2)cc1 (configuration not stated)	?	?	?	–	–	–
